# Screening data (PubChem)
# NS1 function inh = qHTS Assay for Inhibitors of Influenza NS1 Protein Function. 270,000 compounds, 0.4% hits. Potency, µM (highest dose often 46.1 µM), for inactives: at the top dose activity, positive = more growth; calls by dose curve; note: actives are rising curves; nearly all actives have a fitted effect of over 50% in size
#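 In this qHTS, NS1 from influenza A is expressed in budding yeast, where it slows growth. Cells are switched from glucose to 2% galactose medium (pH 6.0, -URA), treated with compound, and growth recovery is read at OD600.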
# Cruzain inh noDet = qHTS Assay for Promiscuous and Specific Inhibitors of Cruzain (without detergent) | purified cruzain, Z-FR-AMC fluorescence, no detergent | Potency, µM, without a hit: max response, negative = inhibition, most hits filed as inhibitors | 200,000 compounds, 2.3% hits | AID 1476, 2009;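 note: plate controls were enzyme without inhibitor for no effect and buffer without enzyme for full effect; nearly all actives have a fitted effect of over 40% in size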
# Target sequence (P25779 123-467 limits assumed): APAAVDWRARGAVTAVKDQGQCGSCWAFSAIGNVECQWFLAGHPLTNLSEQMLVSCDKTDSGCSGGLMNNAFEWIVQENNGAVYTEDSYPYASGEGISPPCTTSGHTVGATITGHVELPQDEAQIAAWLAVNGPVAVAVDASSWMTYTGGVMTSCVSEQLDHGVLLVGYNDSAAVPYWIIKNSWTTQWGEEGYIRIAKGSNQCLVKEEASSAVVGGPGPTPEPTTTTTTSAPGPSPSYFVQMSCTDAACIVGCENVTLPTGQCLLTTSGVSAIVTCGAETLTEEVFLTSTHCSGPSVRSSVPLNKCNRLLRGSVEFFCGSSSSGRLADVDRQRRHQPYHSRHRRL
#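 Detergent-free condition (0.00005% Triton X-100) in acetate buffer pH 5.5 with DTT. 1.5 nM enzyme and compound were pre-mixed 15 min, then 2 uM Z-FR-AMC substrate added; reaction progress from fluorescence change between first and third reads (60 s).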
# Cruzain inh Det = qHTS Assay for Promiscuous and Specific Inhibitors of Cruzain (with detergent); Cruzipain (Trypanosoma cruzi), P25779; purified cruzain, Z-FR-AMC fluorescence, 0.01% Triton; Potency, µM, for inactives: max response, negative = inhibition, most hits filed as inhibitors; 200,000 compounds, 0.43% hits; AID 1478, 2009;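 note: plate controls were neutral wells for no effect and buffer without enzyme for full effect; nearly all actives have a fitted effect of over 40% in size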
#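 Enzyme 1.5 nM, Z-FR-AMC 2 uM, NaOAc 100 mM pH 5.5, DTT 5 mM, Triton X-100 0.01%; 15 min RT compound preincubation; kinetic ex360/em450, 60 s delta.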
# * = called active by the depositor; ? = inconclusive; · = not tested or not shown; ! = repeats disagree. The full list was thinned out, with hits kept by preference. Unless noted, calls come from the whole dose curve; as a rule, active = well fitted curve in the direction sought with a large enough effect; inconclusive = small, poorly fitted or top-dose-only effect, or another doubt; inactive = no such curve, though single readings can be large; an effect the other way counts as inactive or inconclusive. Potency is the fitted concentration of half-maximal effect.
SMILES,NS1 function inh,Cruzain inh noDet,Cruzain inh Det
[N-]=[N+]=N[C@@H]1[C@H](O)[C@H](CO)O[C@@H]1n1cnc2c(N)ncnc21,-9%,5%,6%
O=C1COc2ccc(C(=O)COC(=O)CNC(=O)C3CCCCC3)cc2N1,8%,·,·
CCOC(=O)c1c(NC(=O)c2ccc(C)cc2)sc2c1CCCCC2,·,-1%,0%
COc1ccc(NS(=O)(=O)c2cccc(C(=O)N/N=C(\C)c3ccc(-n4ccnc4)cc3)c2)cc1,7%,-12%,1%
CS(=O)(=O)c1sc2nc(-c3cccs3)cc(-c3ccccc3)c2c1N,4%,20µM*,-18%
c1ccc(CNc2nc(-c3ccoc3)nc3ccccc23)cc1,·,25µM*,-3%
COc1ccc(N2CCN(Cc3cc(=O)oc4cc5c(cc34)CCCC5)CC2)cc1,?,13µM*,0%
Cc1ccc(NC(=S)c2nc3ccccc3[nH]2)c(C)c1,-51%,-24%,-8%
COc1ccc(-n2c(=O)c3c4c(sc3n(Cc3ccc(C(C)(C)C)cc3)c2=O)CCC4)c(OC)c1,·,15%,-12%
Cc1ccc2[nH]c3c(=O)n(CCC4=CCCCC4)cnc3c2c1,6%,-20%,0%
Cc1nc(N)sc1-c1csc(NCc2ccccc2)n1,?,32µM*,-15%
Cc1ccc(NC(=O)CN2C(=O)C3(SCC(=O)N3c3cccc(Cl)c3)c3ccccc32)cc1C (stereo not drawn),·,20µM*,-5%
Cc1ccc2c(c1)[nH]c1c(=O)n(CCC3=CCCCC3)cnc12,-3%,20µM*,4%
O=C1c2cccc3cccc(c23)C(=O)N1c1ccc2ncccc2c1,8%,?,18µM*
Cc1cccc(NC(=O)c2c(N)sc3c2CCC(C)C3)c1 (stereo not drawn),·,-10%,-6%
COC(=O)c1ccc(C(NC(=O)OCc2ccccc2)/C(=C/[C@@H](C)C(=O)NCc2ccc(OC)c(OC)c2)c2cccnc2)cc1 (stereo partly drawn),·,?,-5%
O=C(COC(=O)/C=C/c1ccccc1)Nc1cc(C(F)(F)F)ccc1N1CCOCC1,4%,-2%,-2%
Cc1ccc(Cl)cc1N1CCN(C(=O)CCC(=O)Nc2ccc3nc(N4CCC(C)CC4)cc(C)c3c2)CC1,·,9%,-2%
COc1ccccc1NC(=O)CN1C(=O)CCSc2ccccc21,·,-4%,-2%
C=CCOCC1CO1 (stereo not drawn),·,-2%,8%
CNc1oc(/C=C/c2ccccc2)nc1C#N,-7%,?,25µM*
Cc1ccc(N2C(=O)CSC23C(=O)N(CC(=O)Nc2ccc(C(C)C)cc2)c2ccccc23)cc1C (stereo not drawn),·,?,-6%
O=C(Nc1ccc(Oc2ccccc2)cc1)c1ccc(F)c(S(=O)(=O)N2CCN(c3ccccc3F)CC2)c1,·,7.9µM*,0%
Cc1ccc(S(=O)(=O)Oc2ccc(/C=C(/NC(=O)c3ccccc3)C(=O)Nc3ccccc3)cc2)cc1,?,13µM*,2%
Cc1nnc(N2C(=O)c3oc4ccccc4c(=O)c3C2c2cccc(OCCC(C)C)c2)s1 (stereo not drawn),·,0%,-3%
SMILES,NS1 function inh,Cruzain inh noDet,Cruzain inh Det
NC(=S)N=Nc1c(O)[nH]c2ccccc12,-8%,13µM*,?
CCc1c(C)sc(NC(=O)CCc2ccc(OC)cc2)c1C(N)=O,0%,1%,-1%
COc1ccc(-c2cc(C(F)(F)F)nc(N3CCN(C)CC3)n2)cc1,7%,-3%,0%
COc1ccc(-c2sc(NC(=O)c3ccc(C)cc3)nc2-c2ccc([N+](=O)[O-])cc2)cc1,14%,4µM*,-5%
O=C(NCCO)c1ccc(Cl)c(Cl)c1,-4%,-3%,3%
O=c1[nH]c2ccc(Cl)cc2c(-c2ccccc2)c1[N+](=O)[O-],11%,·,·
Cc1no[n+]([O-])c1COc1ccc(/C=C2\NC(=S)NC2=O)cc1,5%,32µM*,-7%
CCOC(=O)c1c(C)c(-c2ccccc2)n(CC(=O)Nc2cc(C)cc(C)c2)c1C,·,-1%,-1%
C=C1C2CC[C@]3(CCC4[C@@]5(C)CCC[C@@]4(CN(CCO)C5)[C@@H]3C2)[C@@H]1O (stereo partly drawn),·,-5%,-1%
CCCCC(=O)N(C)C,·,1%,5%
O=C(O)[C@@H]1CCN(Cc2oc(CO)cc(=O)c2O)C1,-3%,9%,4%
Nc1c(-c2nc(-c3ccc4c(c3)OCO4)cs2)c2ccccn2c1C(=O)c1ccccc1,·,4µM*,-3%
CCCC(=O)Nc1sc(C)c(-c2ccc(OC)cc2)c1C#N,-3%,6.3µM*,3%
O=C(COC(=O)/C=C/c1ccc(Cl)cc1Cl)Nc1cc(C(F)(F)F)ccc1N1CCOCC1,4%,13µM*,-3%
O=C(CN1C(=O)c2ccccc2C1=O)NCC(=O)OCC(=O)c1ccc(Br)cc1,-72%,-9%,0%
COc1ccc(-c2nc3ccc(C(=O)NCc4ccccc4)cc3nc2-c2ccc(OC)cc2)cc1,·,-17%,1%
Cc1cn(C)c(CC(=O)Nc2ccc(F)cc2Cl)c1C(=O)O,·,-14%,0%
COc1ccc(-c2nc3cnc(N4CCOCC4)nc3n(CCc3ccccc3)c2=O)cc1,·,5%,0%
O=C(c1ccccc1Cl)N(Cc1ccco1)c1ccccn1,·,-13%,-2%
Clc1ccc(CSCCc2ccncc2)cc1Cl,-31%,2%,-5%
O=C(CN1C(=O)C2(SCC(=O)N2c2ccc(F)c(F)c2)c2ccccc21)Nc1cccc(Cl)c1 (stereo not drawn),·,?,-6%
Cc1ccc(-c2nnn(CC(=O)N(c3ccccc3)C(C(=O)NC(C)(C)C)c3cccs3)n2)o1 (stereo not drawn),1%,6.3µM*,0%
Cc1ccc(NCc2nnc3n2CCCCC3)cc1Cl,·,-2%,8%
COc1cc2c(cc1NC(=O)Cc1ccc(C)cc1)oc1ccccc12,12%,0%,-10%
CC(O)C#C[Si](C)(C)c1ccccc1 (stereo not drawn),·,-7%,1%
SMILES,NS1 function inh,Cruzain inh noDet,Cruzain inh Det
OC[C@@H]1[C@@H](c2ccccc2)C(c2cccc(Cl)c2)=NN1c1ccccc1,·,25µM*,2%
N#CC1=C(N)Oc2n[nH]c(-c3cccs3)c2C1c1ccoc1 (stereo not drawn),6%,-7%,-4%
Cc1ccc(C(=O)OC[C@H]2O[C@H](Cl)C[C@@H]2OC(=O)c2ccc(C)cc2)cc1,·,9%,-2%
Cc1c(NC(=S)N/N=C/c2ccc(Br)cc2)c(=O)n(-c2ccccc2)n1C,1%,·,·
O=C(Nc1ccc(Oc2ccccc2)cc1)c1ccc(F)c(S(=O)(=O)N2CCN(c3cccc(Cl)c3)CC2)c1,·,4µM*,1%
O=C(COc1cccc(F)c1)N[C@@H](Cc1ccccc1)c1nc2ccccc2[nH]1,-2%,-1%,13µM*
CCOC(=O)c1c(NC(=O)C(=O)N/N=C/c2ccccc2O)sc2c1CCCCC2,-6%,7.9µM*,2%
COc1ccc(-c2nc(SCC(=O)Nc3c(C)cc(C)cc3C)n[nH]2)cc1,·,7%,-2%
